Screening data deposited in PubChem by National Center for Advancing Translational Sciences (NCATS).
Rows were chosen to be rich in hits. Some 3.7% of all compounds tested hit in one or more screens of this group.
B2AR arrestin – recruits beta-arrestin to the human beta2-adrenergic receptor; P07550; beta-arrestin recruitment to beta2AR, cell-based reporter; Potency, µM (top dose mostly 46.1 µM), without a hit: at the highest dose activation, hits mostly activators; actives 0.02% (n = 330,000);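 also: potency is read from the fitted curve at half-maximal effect; 0% = DMSO controls and full agonism = EC100 isoproterenol or metaproterenol; nearly all actives have a fitted effect of over 65% in size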
Target sequence (P07550 whole entry, looked up): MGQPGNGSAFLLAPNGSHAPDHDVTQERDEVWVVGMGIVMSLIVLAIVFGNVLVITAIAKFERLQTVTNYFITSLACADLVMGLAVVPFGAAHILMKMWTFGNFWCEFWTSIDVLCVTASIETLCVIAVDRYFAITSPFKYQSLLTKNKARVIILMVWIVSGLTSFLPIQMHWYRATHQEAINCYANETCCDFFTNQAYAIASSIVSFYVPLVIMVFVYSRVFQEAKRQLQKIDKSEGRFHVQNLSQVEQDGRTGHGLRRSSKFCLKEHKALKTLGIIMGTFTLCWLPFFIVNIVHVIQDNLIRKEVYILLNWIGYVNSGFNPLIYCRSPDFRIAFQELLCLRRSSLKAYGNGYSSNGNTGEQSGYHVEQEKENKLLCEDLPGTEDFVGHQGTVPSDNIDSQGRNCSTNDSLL
DRD3 agonist – activates the human D3 dopamine receptor; P35462; AID 652048; actives 0.58% (n = 410,000); D3R DiscoveRx beta-arrestin cells, luminescence, 90 min; max activation, %; in the data active = max activation above about 30%; also: 0% is about no effect
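Cells at 1500/well, incubated overnight, then treated with pinned compounds (dopamine as control) for 90 min at 37 degrees C. DiscoveRx reagent added for 30 - 60 minutes at room temperature; luminescence read.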
RGS4 inhibitor – blocks human RGS4-accelerated GTP hydrolysis. P49798. Transcreener GDP fluorescence polarization, RGS4-accelerated GTP hydrolysis. Potency, µM (titrated, usually from 114 µM), inactives show top-dose activity change, negative = inhibition, hits mostly inhibitors. actives 0.039% (n = 390,000). AID 504845; also: potency is read from the fitted curve at half-maximal effect; % is scaled to controls: 0 for no effect and ±100 for the full control effect; nearly all actives have a fitted effect of over 75% in size
Target sequence (P49798 whole entry, looked up): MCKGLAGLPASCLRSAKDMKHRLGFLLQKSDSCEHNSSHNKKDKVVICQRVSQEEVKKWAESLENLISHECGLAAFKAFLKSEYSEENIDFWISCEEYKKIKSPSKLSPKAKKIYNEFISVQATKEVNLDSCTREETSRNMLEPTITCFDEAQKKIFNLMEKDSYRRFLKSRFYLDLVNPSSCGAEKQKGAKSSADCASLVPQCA
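MLSMR compounds (23 nl, pin-transferred) preincubated 10 min at room temperature with a 500nM (2x) first reagent, then RGS4 at 900nM (2x) plus Transcreener GDP mix added; fluorescence polarization (620/688 nm) read before and after 90 min at 30 °C.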
DRD3 antagonist – D3 dopamine receptor (human) antagonism; P35462; D3R cells, DiscoveRx beta-arrestin luminescence, antagonist mode; hits give low values; max response, negative = inhibition, %; actives 2.5% (n = 360,000); in the data active = max response below about -50%; inconclusive = no clear call, values can overlap the other calls; also: % is scaled to controls: 0 for no effect and ±100 for the full control effect
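Cells expressing the human receptor were seeded at 1500 cells/well, incubated overnight at 37 degrees C in 5% CO2, then exposed to library compounds with dopamine controls for 90 minutes at 37 degrees C before luminescent detection.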
BRCA1 expr up – increases BRCA1 expression | MCF7-BRCA1-FFLuc reporter, luminescence, 48 h; response scale: scaled: vehicle 0%, 10 µM genistein 100% | Potency, µM (series often up to 46.1 µM), inactives show at the highest dose activation, actives largely listed as activators | actives 1.1% (n = 380,000) | AID 624202; also: potency is read from the fitted curve at half-maximal effect; nearly all actives have a fitted effect of over 80% in size
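Luminescence from a BRCA1-driven firefly luciferase in MCF7 cells was read after 48 h compound exposure at 37 C. Data normalized against DMSO and a 10microM genistein activation control, then curve-fitted across the titration.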
PTHR1 ag – agonists of human PTHR1 parathyroid hormone receptor; AID 743266; Potency, µM (titrated, usually from 115 µM), for the others: at the highest dose activation, hits mostly activators; actives 0.075% (n = 410,000); Q03431; HEK293 GP2 PTHR1 cells, GloSensor cAMP luminescence, 1 h; also: potency is read from the fitted curve at half-maximal effect; nearly all actives have a fitted effect of over 55% in size
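HEK-293-derived GP2 cells expressing PTHR1 and a GloSensor cAMP reporter, 3,000/well, plated overnight, given luciferin plus IBMX (each 0.5 mM as added) for 1 h at 37 °C, then compound for 1 h at 37 °C. Luminescence was read after 15 min at room temperature.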
* = called active by the depositor; i = inactive; u = inconclusive; x = no result given; ! = not confirmed by another sample; [ ] = another dose, or the depositor's remark. Unless noted, calls follow the shape of the dose curve; as a rule, active = well fitted curve in the direction sought with a large enough effect; inconclusive = small, poorly fitted or top-dose-only effect, or another doubt; inactive = no such curve, though single readings can be large; an effect the other way counts as inactive or inconclusive.

SMILES	B2AR arrestin	DRD3 agonist	RGS4 inhibitor	DRD3 antagonist	BRCA1 expr up	PTHR1 ag
COc1ccc(-c2nc3ccc(Br)cn3c2CC(=O)N2CCCC2)cc1OC	x	-8	x	-52*	-2%	-24%
CCOC(=O)C1(CCOc2ccccc2)CCN(Cc2ccc(C)s2)CC1	-1%	-16	21%	-50*	-31%	i
CCOC(=O)[C@]12Cc3cc(OC)ccc3[C@H]1N(C1CCCCC1)C(=O)c1ccccc12	x	-5	x	-64*	-74%	-6%
O=C(N[C@@H]1N=C(c2ccccc2F)c2cccc3c2N(CC3)C1=O)c1cc2ccccc2[nH]1	x	-11	x	x	x	x
Cn1c(O)c(C(=N)COc2ccccc2)c(=O)n(C)c1=O	4%	45*	16%	-4	-30%	i
COC(=O)C1=C(c2ccccc2OCc2ccccc2)C[C@@H]2CC[C@H]1N2C(=O)NCc1ccccc1	3%	-12	24%	-13	-13%	-17%
O=C(COc1ccccc1)N1CCN(C/C=C/c2ccccc2)CC1	0%	0	17%	u	-18%	i
COC(=O)C1=C(c2ccc(F)cc2OCc2ccccc2)C[C@@H]2CC[C@H]1N2C(=O)NC1CCN(Cc2ccccc2)CC1	0%	-8	-14%	-108*	-13%	-35%
Cc1ccc2c(CN3CC=C(c4ccccc4)CC3)cc(=O)oc2c1C	-1%	40*	-21%	-27	2%	-26%
C[C@H]1[C@@H]2Cc3ccc(O)cc3[C@@]1(C)CCN2C	x	0	x	x	x	x
CCNC1(c2cccs2)CCCCC1=O (configuration not stated)	x	-10	x	x	x	x
COc1cc(C[C@H](C)N)c(OC)cc1C	x	-20	x	x	x	x
Clc1ccc2c(c1)C(c1ccccc1Cl)=NCc1nnc(N3CCN(CCSc4ccccc4)CC3)n1-2	0%	1	12%	-6	-96%	-18%
Cc1ccc(NC(=O)c2cnc3sc(N4CCOCC4)nn3c2=O)cc1N(C)C	x	3	-7%	x	x	-95%
COc1ccc(CN2CCN(Cc3ccccc3OC)CC2)cc1	0%	-20	-8%	u	-16%	i
COc1ccc2c3c1O[C@H]1[C@H](O)CC[C@H]4[C@@H](C2)N(C)CC[C@@]341	x	5	x	x	x	x
C=CCN1CC[C@@]23c4c5ccc(O)c4O[C@H]2/C(=N\N=C2/CC[C@@]4(O)[C@H]6Cc7ccc(O)c8c7[C@@]4(CCN6CC=C)[C@@H]2O8)CC[C@]3(O)[C@@H]1C5	x	x	-37%[56.9 µM]	x	x	x
CN(CC(=O)N[C@H](CO)Cc1ccccc1)C(=O)[C@H](CCS(C)=O)NC(=O)[C@@H](N)Cc1ccc(O)cc1 (some centres not stated)	x	x	i	x	x	x
COc1ccccc1CN1CCN(Cc2ccc(Cl)cc2)CC1	0%	-15	8%	-96*	-3%	-17%
O=[N+]([O-])c1cccc(CN2CCN(Cc3ccc(Br)cc3)CC2)c1	0%	-7	-8%	-102*	-22%	-91%
Cc1ccc(C)c(N2CCN(C(=O)C3CCN(Cc4nc(-c5cccc(Cl)c5)oc4C)CC3)CC2)c1	x	-7	11%	x	x	-70%
CN(C)c1ccc(N=O)cc1	x	x	x	x	0%	x
COc1cccc(CN2CC=C(c3ccc(F)cc3)CC2)c1	0%	-26	-9%	-77*	-2%	-5%
CCOP(=O)(OCC)/C(C#N)=C/c1ccc(-c2ccc(F)cc2F)o1	0%	2	-3%	27	-3%	-33%
CN1CCC(c2c[nH]c3ccccc23)C1 (configuration not stated)	0%	-2	32%	-100*	-44%	u
SMILES	B2AR arrestin	DRD3 agonist	RGS4 inhibitor	DRD3 antagonist	BRCA1 expr up	PTHR1 ag
COc1ccc(CCNCc2ccc(Br)cc2)cc1OC	0%	-15	14%	-60*	-1%	i
CCCCOc1ccc(C(=O)NCCc2csc(-c3ccc(OC)cc3)n2)cc1	x	10	-3%	x	x	-91%
Cc1ccc(-c2ccc(=O)n(CCC(=O)N3CCC4(CC3)OCCO4)n2)cc1	0%	5	10%	8	11µM*	u
CN(C)CCN(C)CCc1ccc(Cl)c(Cl)c1	x	x	10%[56.9 µM]	x	x	x
COc1ccc(C(c2nnnn2-c2c(C)cccc2C)N2CCC3(CC2)C(=O)NCN3c2ccccc2)cc1 (configuration not stated)	x	-8	x	-54*	-63%	-19%
CC1(C)[C@H](C=C(Cl)Cl)[C@H]1C(=O)OCc1c(F)c(F)cc(F)c1F	x	12	x	x	x	x
COC(=O)C1=C(c2ccccc2OCc2ccccc2)C[C@@H]2CC[C@H]1N2C(=O)NC1CCN(Cc2ccccc2)CC1	3%	-71	19%	-85*	-43%	15%
CC(CCc1ccccc1)NC(C)C(O)c1ccc(O)cc1 (configuration not stated)	4%	0	u	-70*	-5%	-9%
COc1ccc(CN2CCCC(C(=O)c3cccc(Cl)c3)C2)cc1 (configuration not stated)	0%	-19	4%	-73*	-30%	i
C[C@H]1CC[C@]2(NC1)O[C@H]1C[C@H]3[C@@H]4CC[C@H]5C[C@@H](O[C@@H]6O[C@H](CO)[C@H](O[C@@H]7O[C@H](CO)[C@@H](O)[C@H](O[C@@H]8OC[C@@H](O)[C@H](O)[C@H]8O)[C@H]7O[C@@H]7O[C@H](CO)[C@@H](O)[C@H](O)[C@H]7O)[C@H](O)[C@H]6O)CC[C@]5(C)[C@H]4CC[C@]3(C)[C@H]1[C@@H]2C	x	-22	x	x	x	x
CN1CCN(CCC(C#N)(c2ccccc2)c2ccccc2)CC1	0%	-1	-30%	-80*	-11%	i
O=C(CCl)c1ccc(Oc2ccc(C(=O)CCl)cc2)cc1	x	-5	x	x	x	x
CCCCn1nnnc1C(c1cccc2ccccc12)N1CCC2(CC1)C(=O)NCN2c1ccccc1 (configuration not stated)	x	-10	x	u	-5%	0%
NCC(O)c1cc(O)c(O)cc1F (configuration not stated)	0%	176*	19µM*!	22	4%	i
Cc1ccccc1CCNCc1ccc(Br)cc1	0%	-4	-9%	-59*	0%	-21%
C=C1C(=O)O[C@@H]2C[C@@H](C)[C@H]3C=CC(=O)[C@]3(O)C[C@@H]12	0%	10	u	u	-36%	-14%
